Test results: PubChem BioAssay (NCATS)
Several values for one entry are separate records, joined by “and”; a condition that tells them apart may be missing. Equal entries are not always repeated. Inconclusive results are not listed. Activity calls are given as the source filed them. The call rests on the fitted dose curve; in most records, active means well fitted curve in the direction sought with a large enough effect; inconclusive means small, poorly fitted or top-dose-only effect, or another doubt; inactive means no such curve, though single readings can be large; an effect the other way counts as inactive or inconclusive.

Columns and labels:
[1] = target: Cellular tumor antigen p53 (Homo sapiens) (UniProt P04637); experiment: Primary qHTS for small molecule compounds that upregulate eGFP-tagged delta133p53alpha (in N-terminal) cells. (AID 2060322); conditions: NCI-H358 eGFP-delta133p53alpha fluorescence, 24 h; activation: stronger effect = higher value; further: nearly all actives have a fitted effect of over 75% in size; further: potency means the concentration at half of the fitted maximal effect;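 on activation: cells pre-induced with doxycycline then dosed without doxycycline; series mostly up to about 56 µM; 0% = DMSO vehicle and 100% = reference activator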
Outline: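 NCI-H358 cells pre-induced 24 h with 10 ng/ml doxycycline for eGFP-delta133p53alpha, plated dox-free and exposed 24 h at 37C to titrated compounds. Fixed, Hoechst-stained; gated GFP peak intensity by laser scanning cytometry, normalized to DMSO (0%) and 57.5 uM 5-azacytidine (100%).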

[2] = target: Aldehyde dehydrogenase, mitochondrial (Homo sapiens) (UniProt P05091); experiment: qHTS for Inhibitors of the Aldehyde Dehydrogenase Family (ALDH2) Primary screen (AID 2061308);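 further: plate controls were vehicle for no effect and reference inhibitor for full effect; nearly all actives have a fitted effect of over 55% in size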
[3] = target: Retinaldehyde dehydrogenase 3 (Homo sapiens) (UniProt P47895); experiment: qHTS for Inhibitors of the Aldehyde Dehydrogenase Family (ALDH1A3) Primary screen (AID 2061315);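 further: plate controls were DMSO vehicle for no effect and reference inhibitor for full effect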
[4] = BET inhibitor-based combinations targeting novel dependencies in MECOM-rearranged (r) AML: SET-2 cell line (AID 2202231); conditions: SET-2 AML cells viability, CellTiter-Glo luminescence, 48 h; viability: stronger effect = lower value, concentration not given here; further: nearly all actives have a fitted effect of over 35% in size; further: potency means the concentration at half of the fitted maximal effect;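 on viability: plate controls were DMSO treated cells for no effect and wells without cells for full effect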
Outline: (§1)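 Cells were plated at 500 per well and exposed to an 11-point dose series of each drug for 48 hr. Viability was measured by CellTiter-Glo luminescence, normalized to DMSO and empty-well controls, and summarized as AUC and per-cell-line Z-AUC.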

[5] = BET inhibitor-based combinations targeting novel dependencies in MECOM-rearranged (r) AML: OCI-AML3 cell line (AID 2202232); conditions: Potency: OCI-AML3 viability; further: nearly all actives have a fitted effect of over 35% in size; further: potency means the concentration at half of the fitted maximal effect
Outline: as §1

[6] = BET inhibitor-based combinations targeting novel dependencies in MECOM-rearranged (r) AML: MV-4-11 cell line (AID 2202233); further: nearly all actives have a fitted effect of over 45% in size; further: potency means the concentration at half of the fitted maximal effect
Outline: (§2)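 Activity is given as area under the curve and as Z-AUC, mean-centred within each cell line. It comes from 11-point dose curves normalized to DMSO and empty wells. CellTiter-Glo luminescence was read after 48 hr drug exposure of 500 cells/well.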

[7] = BET inhibitor-based combinations targeting novel dependencies in MECOM-rearranged (r) AML: HNT-34 cell line (AID 2202234); further: nearly all actives have a fitted effect of over 35% in size; further: potency means the concentration at half of the fitted maximal effect
Outline: as §2

[8] = BET inhibitor-based combinations targeting novel dependencies in MECOM-rearranged (r) AML: UCSD-AML1 cell line (AID 2202235); further: nearly all actives have a fitted effect of over 40% in size; further: potency means the concentration at half of the fitted maximal effect
Outline: as §2

[9] = BET inhibitor-based combinations targeting novel dependencies in MECOM-rearranged (r) AML: AML-191 cell line (AID 2202236; further: nearly all actives have a fitted effect of over 35% in size; further: potency means the concentration at half of the fitted maximal effect)
Outline: as §1

[10] = BET inhibitor-based combinations targeting novel dependencies in MECOM-rearranged (r) AML: AML-194 cell line (AID 2202237; further: nearly all actives have a fitted effect of over 40% in size; further: potency means the concentration at half of the fitted maximal effect)
Outline: as §1

Chain of Cellular tumor antigen p53 (Homo sapiens) (P04637 whole entry, looked up): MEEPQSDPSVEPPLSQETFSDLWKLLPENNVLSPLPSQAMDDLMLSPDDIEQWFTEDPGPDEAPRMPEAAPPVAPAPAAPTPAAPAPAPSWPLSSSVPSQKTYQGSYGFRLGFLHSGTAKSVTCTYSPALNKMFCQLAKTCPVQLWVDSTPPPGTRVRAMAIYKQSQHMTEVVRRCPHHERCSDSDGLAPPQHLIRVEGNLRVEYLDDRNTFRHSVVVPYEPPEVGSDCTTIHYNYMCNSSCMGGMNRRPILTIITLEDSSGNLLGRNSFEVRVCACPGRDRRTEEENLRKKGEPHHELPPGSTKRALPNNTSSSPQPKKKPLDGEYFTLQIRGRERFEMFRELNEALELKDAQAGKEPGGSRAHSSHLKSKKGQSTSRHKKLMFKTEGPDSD

CS(=O)(=O)c1ccc(C(=O)Nc2ccc(Cl)c(-c3ccccn3)c2)c(Cl)c1
inactive: activation [1] -14.7% and -1.91% | Potency [2] | Potency [3] | viability [4] 106% | Potency [5] | Potency [6] | Potency [7] | Potency [8] | Potency [9] | Potency [10]

CC(=O)Nc1ccc(C(=O)Nc2ccccc2N)cc1
inactive: activation [1] 3% and -4.47% | Potency [2] | Potency [3]
active: Potency [4] 7.42 µM | Potency [5] 16.6 µM | Potency [6] 5.9 µM | Potency [7] 11.8 µM | Potency [8] 10.5 µM | Potency [9] 18.6 µM | Potency [10] 18.6 µM

Cn1cc(-c2ccc(S(=O)(=O)n3ccc(/C=C/C(=O)Nc4ccccc4N)c3)cc2)cn1
active: Potency [1] 19 µM | Potency [4] 1.86 µM | Potency [5] 1.18 µM | Potency [6] 1.18 µM | Potency [7] 1.05 µM | Potency [8] 1.18 µM | Potency [9] 0.833 µM | Potency [10] 1.05 µM
inactive: Potency [2] | Potency [3]

CCNC(=O)C#Cc1ccc2c(C(=Nc3ccc(CN(C)C)cc3)c3ccccc3)c(O)[nH]c2c1
active: Potency [1] 13.1 µM | Potency [4] 12.9 µM | Potency [5] 0.144 µM | Potency [6] 0.0645 µM | Potency [7] 0.091 µM | Potency [8] 0.574 µM | Potency [9] 0.204 µM | Potency [10] 0.162 µM
inactive: Potency [2] | Potency [3]

CC1CCN(c2cc(N3CCN(C)CC3)ccc2NC(=O)c2cc(C#N)c[nH]2)CC1
active: Potency [5] 20.9 µM | Potency [6] 8.33 µM | Potency [7] 26.3 µM | Potency [9] 20.9 µM | Potency [10] 23.5 µM
inactive: activation [1] 4.19% and 20.5% | Potency [2] | Potency [3] | viability [4] 116%
